Source: PubChem BioAssay (National Center for Advancing Translational Sciences (NCATS))
An excerpt weighted towards active compounds, which were near 2.4% of everything screened.
Cruzain Triton: cruzain (T. cruzi) inhibition with detergent; purified cruzain, Z-FR-AMC fluorescence, 0.01% Triton; Potency, µM, hits mostly inhibitors; actives 0.43% (n = 200,000); AID 1478; further: nearly all actives have a fitted effect of over 40% in size
Target sequence (P25779 123-467 limits assumed): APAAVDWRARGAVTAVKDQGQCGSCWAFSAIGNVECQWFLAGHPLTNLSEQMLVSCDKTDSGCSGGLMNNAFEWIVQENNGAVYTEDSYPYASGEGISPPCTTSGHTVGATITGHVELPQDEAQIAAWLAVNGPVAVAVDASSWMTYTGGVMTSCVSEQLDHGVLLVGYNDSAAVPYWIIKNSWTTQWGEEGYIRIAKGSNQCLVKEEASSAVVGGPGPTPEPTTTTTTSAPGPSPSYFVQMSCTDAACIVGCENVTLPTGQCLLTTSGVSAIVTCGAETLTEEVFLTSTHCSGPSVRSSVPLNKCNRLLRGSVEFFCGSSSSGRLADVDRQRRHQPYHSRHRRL
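15 min RT preincubation of 1.5 nM cruzain with compound, then 2 uM Z-FR-AMC added; kinetic AMC fluorescence, 60 s delta. Triton X-100 0.01%, pH 5.5.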
Cruzain noTriton: cruzain (T. cruzi) inhibition without detergent; AID 1476; purified cruzain, Z-FR-AMC fluorescence, no detergent; actives 2.3% (n = 200,000); P25779; Potency, µM, actives largely listed as inhibitors; further: nearly all actives have a fitted effect of over 40% in size
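Detergent-free condition (0.00005% Triton X-100) in acetate buffer pH 5.5 with DTT. 1.5 nM enzyme and compound were pre-mixed 15 min, then 2 uM Z-FR-AMC substrate added; reaction progress from fluorescence change between first and third reads (60 s).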
Large screens that a line does not name were inactive; ! = not confirmed by another sample. The call rests on the fitted dose curve; in most records, active means well fitted curve in the direction sought with a large enough effect; inconclusive means small, poorly fitted or top-dose-only effect, or another doubt; inactive means no such curve, though single readings can be large; an effect the other way counts as inactive or inconclusive.

Cc1ccccc1CN1CCCN(CC(=O)Nc2ccc3c(c2)OCCO3)S1(=O)=O	none
COc1cccc2sc(Nc3nnc(-c4ccccc4Cl)o3)nc12	Cruzain noTriton inconclusive
Cc1ccc(C)c(Cn2c(=O)n(Cc3ccco3)c(=O)c3oc4ccccc4c32)c1	Cruzain noTriton inconclusive
Cc1nc(N=Nc2cc(S(=O)(=O)O)ccc2S(=O)(=O)O)c(COP(=O)(O)O)c(C=O)c1O	none
CCc1ccc(Oc2coc3cc(OCC(=O)Nc4cc(C)ccc4C)ccc3c2=O)cc1	Cruzain noTriton 25.1µM
Cc1ccc2[nH]c(=O)c(CN(Cc3cccs3)Cc3nnnn3Cc3ccccc3)cc2c1	none
CC(C)(C)C(=O)c1sc2nc(-c3cccs3)cc(C(F)(F)F)c2c1N	none
O=c1c(CCc2ccccc2)nc2cnc(Oc3ccccc3)nc2n1C[C@H]1CCCO1	none
CCOC(=O)c1ccc(NC(=O)CC2C(=O)N(c3ccc(F)cc3)C(=O)N2Cc2ccc(C)cc2)cc1 (stereo not given)	none
CCC1Oc2ccc(C)cc2N(CC(=O)NCc2ccc(OC)cc2)C1=O (stereo not given)	none
COc1ccc(CNC(=O)c2ccc3c(c2)N(Cc2cccc(Cl)c2)C(=O)c2ccccc2S3)c(OC)c1	Cruzain noTriton 12.6µM
CCOC(=O)c1ccc(NC(=O)CCc2c(C)nc3nc[nH]n3c2=O)cc1	none
O=C(c1ccco1)N1CCN(c2nc3ccccc3n3nnnc23)CC1	none
C[C@@]1(C(NC(=O)c2ccccc2)c2ccc(-c3ccccc3)cc2)C[C@H]1C1CCCCC1 (stereo not given in full)	Cruzain noTriton 10µM
Cc1ccc(OCC(=O)Nc2ccc3nc(SCC(=O)N4CCCC4)sc3c2)cc1	none
O=C(NCCC1=CCCCC1)c1ccc2c(c1)N(Cc1ccccc1F)C(=O)c1ccccc1S2=O (stereo not given)	none
CCSc1nnc([C@@H](N)Cc2c[nH]c3ccccc23)o1	none
COc1cccc(NC(=O)c2oc3ccc(S(=O)(=O)N(C)C4CCCCC4)cc3c2C)c1	Cruzain noTriton inconclusive
O=C(NCCc1ccc(Cl)cc1)c1ccc2c(c1)N(Cc1ccccc1)C(=O)CS2	Cruzain noTriton 32µM
CS(=O)(=O)NCC(c1ccco1)N1CCN(c2ccccc2)CC1 (stereo not given)	none
CCOC(=O)c1nn(-c2ccc(OC)cc2)c(=O)c2c(N)scc12	none
Cc1csc(/N=C/c2ccc([N+](=O)[O-])cc2)n1	Cruzain noTriton 20µM
COc1cc([N+](=O)[O-])ccc1NC(=O)N1CCC2(CC1)Nc1ccccc1-n1cccc12	Cruzain noTriton 25.1µM
CCOc1ccc(CN(CCc2ccc3c(c2)OCO3)Cc2cc(OC)cc(OC)c2)cc1	none
Cc1ccc(CNC(=O)c2ccc(Nc3nc4ccccc4n4nnnc34)cc2)cc1	none
CCC(C)C(=O)Nc1nc(C)c(-c2csc(Nc3ccccc3OC)n2)s1 (stereo not given)	Cruzain noTriton inconclusive
COc1ccccc1OCC(=O)Nc1cc(-c2ccc(C)cc2)no1	none
N=c1oc2ccc3ccccc3c2cc1-c1nc(-c2ccccc2)cs1	Cruzain noTriton 25.1µM
CCCCOC(=O)c1ccc(NC(=O)/C(C#N)=C/c2ccc(-c3ccccc3)o2)cc1	Cruzain noTriton 25.1µM
CCN1CCN(C(=O)c2ccc3c(=O)n(CCC4=CCCCC4)c(=O)[nH]c3c2)CC1	none
CCOC(=O)C1=C(CSc2nc(CC)c(C)cc2C#N)OC(N)=C(C#N)C1c1ccccc1 (stereo not given)	none
CN1C(=O)/C(=C/c2ccc3c(c2)OCO3)N=C1c1ccccc1	none
CCc1ccc2oc(-c3cc(NC(=O)c4cc(OC)c(OC)c(OC)c4)ccc3O)nc2c1	none
Brc1csc(CN2CCc3nc(Nc4ccccc4)ncc3C2)c1	Cruzain noTriton inconclusive
O=[N+]([O-])c1ccccc1N/N=C/c1c[nH]c2ccccc12	none
C[C@@H]1CC[C@@H]2N(C1)C[C@H]1[C@@](O)([C@H](O)C[C@]3(O)[C@H]4CC[C@H]5[C@]6(O)O[C@]4(C[C@]13O)[C@@]5(C)CC[C@@H]6O)[C@@]2(C)O	none
Cc1ccccc1-c1nc(-c2ccc(NC(=O)c3ccc4c(c3)OCO4)cc2)no1	Cruzain noTriton 7.94µM
COc1ccc(CNC(=O)CN2C(=O)C3CCCN3c3ncc(Cl)cc32)cc1 (stereo not given)	none
CCOc1ccccc1OCC(=O)Nc1ccc(Cl)cc1Cl	none
Cc1cc(C)cc(N2Cc3ccccc3C2)c1	Cruzain noTriton 13µM
COc1cc(CNc2cccc(F)c2)cc(Br)c1O	Cruzain noTriton 25µM
O=S(=O)(Nc1ccc(-c2nc3cccnc3s2)cc1)c1ccc(Cl)s1	Cruzain noTriton inconclusive
CCN(CC)c1ccc(/C=C(\C#N)c2nc(-c3cccs3)c(NC(C)=O)s2)cc1	Cruzain noTriton 16µM
COc1ccc(-c2[nH]c(-c3ccccc3)nc2SCC(=O)Nc2ccc3c(c2)OCO3)cc1	Cruzain noTriton inconclusive
COc1ccc(S(=O)(=O)NCC(c2ccco2)S(=O)(=O)c2cccs2)cc1C (stereo not given)	none
COc1ccccc1[C@@H]1C(c2ccc(F)cc2)=NN(c2ccccc2)[C@H]1C(=O)N1CCOC1=O	Cruzain noTriton inconclusive
O=S(=O)(Nc1nc2ccccc2nc1N1CCc2ccccc2C1)c1ccc(Br)cc1	Cruzain noTriton 7.9µM
Brc1ccc(-c2ccc(/C=N/Nc3nncc(-c4ccccc4)n3)o2)cc1	none
CCOC(=O)CSc1ncnc2c1sc1nc(N3CCOCC3)c3c(c12)CCCC3	none
COc1cc(C2CC(=O)Oc3ccc(O)cc32)cc(OC)c1OC (stereo not given)	none
c1coc(-c2nc(-c3ccco3)c(-c3ccco3)nc2-c2ccco2)c1	Cruzain Triton 7.94µM, Cruzain noTriton inconclusive
COc1ccccc1NC(=O)Cn1c(=O)n(CC2CCC(C(=O)NCCc3ccccc3)CC2)c(=O)c2ccccc21 (stereo not given)	none
C[C@@](N)(Cc1c[nH]c2ccccc12)C(=O)O	none
CCNc1nc(NC(C)(C)C)nc(N2CCCC2)n1	none
Cc1ccc(NC(=O)CSc2nnc(-c3ccco3)c(-c3ccco3)n2)cc1	Cruzain Triton 25µM, Cruzain noTriton 10µM
COc1ccc(C(CC(=O)Nc2ccc(F)cc2)c2ccccc2)cc1 (stereo not given)	none
COc1ccc(/C=N/Nc2ccc([N+](=O)[O-])cc2)cc1Cn1cc([N+](=O)[O-])cn1	Cruzain noTriton 20µM
C#CCO	none
COC(=O)c1c(C(=O)OC)c(C)n(Cc2ccco2)c1C	none
CCOC(=O)c1c(NC(=O)c2cnn3c2NC(c2cccc(OC)c2)CC3C(F)(F)F)sc2c1CCCC2 (stereo not given)	Cruzain noTriton 3.2µM
Cc1ccc(C(=O)N/C(=C/c2ccc(Cl)cc2)C(=O)Nc2cccc(C(=O)O)c2)cc1	Cruzain noTriton inconclusive
COc1cc(OC)c2c(-c3cccc(-c4ccc(N(C)C)cc4)c3)cc(=O)oc2c1	Cruzain noTriton 32µM
CCOC(=O)c1c(-c2ccccc2Cl)csc1NC(=O)c1cc(S(=O)(=O)N2CCOCC2)ccc1C	Cruzain noTriton 25.1µM
COc1ccccc1C(=O)NCCc1nc2ccccc2n1C	Cruzain Triton inconclusive, Cruzain noTriton 10µM
COc1ccc2nc(-c3ccco3)c(-c3ccco3)nc2c1	Cruzain Triton 11.2µM, Cruzain noTriton 3.98µM
COCCCNC(=O)c1cnc2c(-c3ccc(F)cc3)c(C)nn2c1C	none
Cc1ccc(-c2csc3ncnc(SCC(=O)NCc4ccc5c(c4)OCO5)c23)cc1	Cruzain noTriton 25µM
CCCCn1c(CNC(=O)C23CC4CC(CC(C4)C2)C3)nnc1SCC(=O)Nc1ccccc1	Cruzain noTriton inconclusive
